PubChem BioAssay (NCI)
The panel holds about 79,000 compounds, 15% with a hit somewhere; the sample as a whole holds those more often. Unmarked numbers belong to inactive results. Activity calls are given as the source filed them. Rule as the data show it: active = growth inhibition above about 70%; inactive = the rest.

Experiments:
[1] = NCI Yeast Anticancer Drug Screen. Data for the rad50 strain (AID 155);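 also: 0% = growth of vehicle-only cultures of the same strain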; details: S. cerevisiae rad50 strain growth inhibition, hits give high values
Method in brief: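 Genetically altered yeast (DNA repair pathway); compound treatment; growth inhibition vs vehicle ctrl.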

[2] = NCI Yeast Anticancer Drug Screen. Data for the mec2-1 strain (AID 157); details: S. cerevisiae mec2-1 strain, hits give high values
Method in brief: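 Each compound was tested on mec2-1 yeast, a strain altered in DNA damage repair or cell cycle control. Growth inhibition is reported relative to vehicle.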

[3] = NCI Yeast Anticancer Drug Screen. Data for the sgs1 mgt1 strain (AID 161);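 also: 0% = growth of cultures given vehicle only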; details: S. cerevisiae sgs1 mgt1 strain, hits give high values
Method in brief: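 Genetically altered yeast, compound exposure, growth inhibition relative to vehicle.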

[4] = NCI Yeast Anticancer Drug Screen. Data for the cln2 rad14 strain (AID 165);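 also: 0% = growth equal to vehicle treated cultures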; details: S. cerevisiae cln2 rad14 strain, hits give high values
Method in brief: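 Test compounds were added to cln2 rad14 yeast cultures; inhibition of growth was then determined by comparison with vehicle treatment.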

[5] = NCI Yeast Anticancer Drug Screen. Data for the bub3 strain (AID 167); details: S. cerevisiae bub3 mutant strain, hits give high values
Method in brief: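 Yeast carrying a defined mutation is treated with each compound, and growth is compared with that of vehicle-exposed cells to give inhibition.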

[6] = NCI Yeast Anticancer Drug Screen. Data for the mlh1 rad18 strain (AID 175); details: S. cerevisiae mlh1 rad18 strain growth inhibition, hits give high values
Method in brief: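 Inhibition values reflect reduced growth of mutant yeast versus vehicle-treated controls following compound exposure; the mutations affect DNA damage repair.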

[7] = at 5.0 µM (retest, dose inferred, filed as 0.5)
[8] = at 50.0 µM (retest, dose inferred, filed as 5.0)

Row | SMILES | growth inhibition [1, 7] | growth inhibition [1, 8] | growth inhibition ([1]; at 50.0 µM) | growth inhibition [2, 7] | growth inhibition [2, 8] | growth inhibition ([2]; at 50.0 µM) | growth inhibition [3, 7] | growth inhibition [3, 8] | growth inhibition ([3]; at 50.0 µM) | growth inhibition [4, 7] | growth inhibition [4, 8] | growth inhibition ([4]; at 50.0 µM) | growth inhibition [5, 7] | growth inhibition [5, 8] | growth inhibition ([5]; at 50.0 µM) | growth inhibition [6, 7] | growth inhibition [6, 8] | growth inhibition ([6]; at 50.0 µM)
1 | c1ccc([P+](CCCCCC[P+](c2ccccc2)(c2ccccc2)c2ccccc2)(c2ccccc2)c2ccccc2)cc1 | 61% | 85% (active) | 81.7% (active) | 46% | 94% (active) | 84.8% (active) | 38% | 97% (active) | 83.3% (active) | 36% | 68% | 78.2% (active) | 43% | 77% (active) | 86.6% (active) | 52% | 94% (active) | 81.7% (active)
2 | O=C(Nc1cccc(C(F)(F)F)c1)c1cc(Br)cc(Br)c1O | 38% | 87% (active) | 83.2% (active) | 37% | 80% (active) | 62.6% | 44% | 85% (active) | 77% (active) | 45% | 75% (active) | 67.5% | 44% | 83% (active) | 69.3% | 52% | 95% (active) | 64.1%
3 | CCOCCC(=O)N1c2ccccc2CC1c1c[nH]c2ccccc12 (stereo not given) | -6% | 36% | 74.3% (active) | -9% | 32% | 4.65% | -8% | 59% | 51.6% | -57% | 36% | 8.45% | -8% | 48% | 0.45% | -4% | 34% | 67.1%
4 | [C](#[C][Sn]([c]1ccccc1)([c]1ccccc1)[c]1ccccc1)[Sn]([c]1ccccc1)([c]1ccccc1)[c]1ccccc1 | 98% (active) | 95% (active) | 97.5% (active) | 99% (active) | 97% (active) | 98.3% (active) | 99% (active) | 97% (active) | 96.5% (active) | 98% (active) | 95% (active) | 98.4% (active) | 98% (active) | 96% (active) | 98.8% (active) | 98% (active) | 97% (active) | 96.9% (active)
5 | O=c1cccccc1O.O=c1cccccc1O.O=c1cccccc1O.[Ru] | 29% | 64% | 87.5% (active) | 32% | 90% (active) | 96.2% (active) | 49% | 81% (active) | 91.5% (active) | 11% | 36% | 26.4% | -11% | -9% | 15.8% | 55% | 81% (active) | 95.1% (active)
6 | CCn1c2ccc([N+](=O)[O-])cc2c2c([N+](=O)[O-])c(-n3cccc3)ccc21 | 24% | 59% | 86% (active) | 2% | 10% | 0.3% | 5% | 28% | 36.4% | -3% | 6% | 8.9% | -3% | -4% | 10.9% | 3% | 29% | 21.2%
7 | CCCCCCCCCCn1cc[nH]c1=S | 47% | 99% (active) | 99% (active) | 47% | 99% (active) | 99.2% (active) | 72% (active) | 99% (active) | 99.3% (active) | 18% | 99% (active) | 98.8% (active) | 72% (active) | 99% (active) | 99.2% (active) | 59% | 98% (active) | 99.3% (active)
8 | CC(=O)c1ccc(Cl)c(N=Cc2cc(Br)ccc2O)c1 | 55% | 77% (active) | 68.4% | 35% | 81% (active) | 70.4% (active) | 57% | 95% (active) | 67.4% | 34% | 56% | 24.4% | 52% | 98% (active) | 78.2% (active) | 64% | 96% (active) | 61.5%
9 | N#CC1C(=O)NC(=O)CC1c1ccccc1 (stereo not given) | 10% | 99% (active) | 99.2% (active) | -10% | 99% (active) | 99.2% (active) | 10% | 99% (active) | 99% (active) | 10% | 99% (active) | 99.3% (active) | 0% | 99% (active) | 99.3% (active) | 13% | 99% (active) | 99.2% (active)
10 | COc1ccc2nc3cc(Cl)ccc3c(NCCCN(Cc3cc(OC)c(OC)c(OC)c3)Cc3cc(OC)c(OC)c(OC)c3)c2c1 | 45% | 72% (active) | 62.4% | 29% | 58% | 34.6% | 38% | 62% | 45.6% | 32% | 43% | 33.4% | 37% | 83% (active) | 56.6% | 48% | 80% (active) | 73.5% (active)
